NPC1 prom act: activates the NPC1 promoter; Huh7 NPC1 promoter luciferase reporter, 24 h; Potency, µM (series often up to 9.22 µM), actives largely listed as activators; 320,000 tested, 2.4% active; note: nearly all actives have a fitted effect of over 60% in size
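Luminescence from an NPC1 promoter-driven luciferase reporter in stably transfected Huh7 cells was measured after 24 h compound treatment at 37 °C, followed by 10 min ambient incubation with luciferase detection reagent.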
SMN2 splice enh: enhancers of SMN2 splice variant expression; HEK293 SMN2-luciferase splicing reporter, luminescence, 30-36 h; 210,000 tested, 2.8% active; AID 1458; Potency, µM (doses to about 46.1 µM), actives largely listed as activators; note: nearly all actives have a fitted effect of over 55% in size
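HEK293 cells carry an SMN2 minigene-luciferase reporter in which exon 7 inclusion puts luciferase in frame. Cells were seeded at 2000 cells/well, attached for 10-12 hours, then exposed to compounds for 30-36 hours at 37C before ONE-Glo luminescence.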
ELG1 genotox: induces genotoxicity in HEK293T cells with luciferase-tagged ELG1 | AID 504466 | 330,000 tested, 1.3% active | Potency, µM (titrated, usually from 46 µM), actives largely listed as activators | HEK293T ELG1-luciferase reporter, luminescence, 16 h; note: nearly all actives have a fitted effect of over 60% in size
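HEK293T cells expressing luciferase-tagged ELG1 were treated with compound or DMSO for 16 hr at 37°C. Luciferase activity was then read after 30 min with ONE-Glo at room temperature; rising signal flags genetic stress.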
ELG1 DNA repair: blocks ELG1-dependent DNA repair in HEK293T cells; HEK293T ELG1-luciferase reporter, luminescence, 16 h; DNA damage induced by 5-fluorouridine; Potency, µM (top dose mostly 46.1 µM), most hits filed as inhibitors; AID 504467; 330,000 tested, 2.3% active; note: nearly all actives have a fitted effect of over 55% in size
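Overnight (16 hr) co-exposure of 2,000 cells/well to 5-fluorouridine and compound at 37 °C preceded detection. Luciferase was quantified via ONE-Glo luminescence; loss of signal denotes inhibition.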
Rab9 promoter act: activates the Rab9 promoter | Huh7 Rab9 promoter-luciferase reporter, luminescence, 24 h | Potency, µM (doses to about 9.22 µM), usual class: activators | 320,000 tested, 2.8% active | AID 485297; note: nearly all actives have a fitted effect of over 60% in size
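Quantitative HTS format; Huh7 Rab9-luciferase reporter cells (1500/well) receive compound 2 h post-plating, incubate 24 h at 37 °C, then get luciferase reagent for 10 min before luminescence reading.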
FLuc modulator: firefly luciferase modulation, counter-screen for miR-21 project; Potency, µM (highest dose often 57.5 µM), usual class: inhibitors; purified FLuc, Km substrates, luminescence inhibition; 360,000 tested, 6.9% active; P08659; note: nearly all actives have a fitted effect of over 55% in size
Target sequence (P08659 whole entry, looked up): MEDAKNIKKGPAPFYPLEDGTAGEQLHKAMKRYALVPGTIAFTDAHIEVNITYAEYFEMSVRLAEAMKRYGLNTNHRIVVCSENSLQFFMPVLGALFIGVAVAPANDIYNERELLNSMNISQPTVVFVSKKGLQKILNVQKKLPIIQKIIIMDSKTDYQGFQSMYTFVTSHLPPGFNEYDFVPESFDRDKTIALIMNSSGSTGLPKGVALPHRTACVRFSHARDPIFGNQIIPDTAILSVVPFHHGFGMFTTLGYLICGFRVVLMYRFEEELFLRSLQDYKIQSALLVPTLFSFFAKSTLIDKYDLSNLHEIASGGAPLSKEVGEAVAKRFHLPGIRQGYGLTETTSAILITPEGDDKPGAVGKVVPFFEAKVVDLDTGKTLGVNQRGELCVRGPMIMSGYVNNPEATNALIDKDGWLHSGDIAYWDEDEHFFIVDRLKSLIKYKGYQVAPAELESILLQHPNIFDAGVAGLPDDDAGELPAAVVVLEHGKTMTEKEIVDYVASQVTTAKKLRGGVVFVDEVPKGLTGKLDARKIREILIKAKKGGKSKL
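Biochemical qHTS of compounds, final roughly 60 µM downward over six points, against 10 nM purified firefly luciferase using Km concentrations of substrates (10 uM D-luciferin, 10 uM ATP) in Tris acetate pH 7.5 buffer; luminescence output.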
Hits are given with their value. The list is not random: actives were taken first. Their share in the collection is about 9.2%. Calls come from the whole dose curve; as a rule, active = well fitted curve in the direction sought with a large enough effect; inconclusive = small, poorly fitted or top-dose-only effect, or another doubt; inactive = no such curve, though single readings can be large; an effect the other way counts as inactive or inconclusive.

Results for Cc1ccc(/C=C\c2nccc3c2[nH]c2ccccc23)cc1 ?
NPC1 prom act: inconclusive; SMN2 splice enh: inconclusive; ELG1 genotox: inconclusive; ELG1 DNA repair: inconclusive; Rab9 promoter act: inconclusive; FLuc modulator: 1.7µM

Results for Cc1ccc(NC(=O)c2sc3nc(CCl)[nH]c(=O)c3c2C)c(C)c1 ?
NPC1 prom act: inactive; SMN2 splice enh: inconclusive; ELG1 genotox: inconclusive; ELG1 DNA repair: inconclusive; Rab9 promoter act: inconclusive; FLuc modulator: 9.53µM

Results for Cc1ccc(C)c(N2CCN(C(=O)c3ccc(NC4=NC5CS(=O)(=O)CC5S4)cc3)CC2)c1 (stereo unspecified) ?
NPC1 prom act: inactive; ELG1 genotox: inactive; ELG1 DNA repair: inactive; Rab9 promoter act: inactive; FLuc modulator: inactive

Results for C/C(=N/NC(=O)c1ccc(C)s1)c1cccc(NC(=O)c2ccoc2C)c1 ?
NPC1 prom act: inactive; ELG1 genotox: inactive; ELG1 DNA repair: inconclusive; Rab9 promoter act: inactive; FLuc modulator: 17µM

How did CCOc1cc(NC(=O)c2cccs2)c(OCC)cc1NC(=O)CCC(=O)NCCN1CCOCC1 do in these assays?
NPC1 prom act: inactive; ELG1 genotox: inactive; ELG1 DNA repair: inactive; Rab9 promoter act: inactive; FLuc modulator: inactive

What do the screens show for `COc1ccc(CN(C#N)c2nc(SC)nc(N(C)C)n2)cc1`?
NPC1 prom act: inactive; SMN2 splice enh: inactive; ELG1 genotox: inactive; ELG1 DNA repair: inactive; Rab9 promoter act: inactive; FLuc modulator: inactive

What do the screens show for `Cc1ccc(O)c(N=Cc2sc3ccccc3c2Cl)c1`?
NPC1 prom act: inactive; SMN2 splice enh: inactive; ELG1 genotox: inactive; ELG1 DNA repair: inconclusive; Rab9 promoter act: inactive; FLuc modulator: 1.5µM

How did COc1cccc(CN2CC(C(=O)NCCOc3ccccc3)CCC2=O)c1 (stereo unspecified) do in these assays?
NPC1 prom act: inactive; ELG1 genotox: inactive; ELG1 DNA repair: inactive; Rab9 promoter act: inactive; FLuc modulator: inactive

How did Clc1ccc(N=C2SCC3CCCCN23)cc1 (stereo unspecified) do in these assays?
NPC1 prom act: 3.98µM; ELG1 genotox: inactive; ELG1 DNA repair: inconclusive; Rab9 promoter act: 2.51µM; FLuc modulator: 9.53µM

What do the screens show for `CCOC(=O)c1ccc(NC(=O)c2cc(S(=O)(=O)N3CCOCC3)ccc2O)cc1`?
NPC1 prom act: inactive; SMN2 splice enh: inactive; ELG1 genotox: inactive; ELG1 DNA repair: inactive; Rab9 promoter act: inactive; FLuc modulator: 15µM

Results for CCc1nnc(NC(=O)CC(C)c2ccccc2)s1 (stereo unspecified) ?
NPC1 prom act: inactive; ELG1 genotox: inactive; ELG1 DNA repair: inactive; Rab9 promoter act: inactive; FLuc modulator: inactive

How did Cc1c(NC(=O)c2ccc3c4c(cccc24)CC3)c(=O)n(-c2ccccc2)n1C do in these assays?
NPC1 prom act: inactive; SMN2 splice enh: inactive; ELG1 genotox: inactive; ELG1 DNA repair: inconclusive; Rab9 promoter act: inactive; FLuc modulator: inactive

What do the screens show for `CCOC(=O)c1nn(-c2ccc(C)c(C)c2)cc1O`?
NPC1 prom act: inconclusive; SMN2 splice enh: inactive; ELG1 genotox: 6.5µM; ELG1 DNA repair: inconclusive; Rab9 promoter act: inactive; FLuc modulator: 4.3µM

Results for O=C(/C=C\c1ccc(-c2ccccc2)o1)c1ccccc1 ?
NPC1 prom act: inconclusive; SMN2 splice enh: inconclusive; ELG1 genotox: inconclusive; ELG1 DNA repair: inconclusive; Rab9 promoter act: inconclusive; FLuc modulator: 6µM

How did CCOC(=O)CNC(=O)CSc1nc(-c2cccc(C)c2)ns1 do in these assays?
NPC1 prom act: inactive; SMN2 splice enh: inactive; ELG1 genotox: inactive; ELG1 DNA repair: inactive; Rab9 promoter act: inactive; FLuc modulator: 24µM

How did CCCCc1ccc(NC(=O)CSCc2cc(=O)[nH][nH]2)cc1 do in these assays?
NPC1 prom act: inactive; SMN2 splice enh: inactive; ELG1 genotox: inactive; ELG1 DNA repair: inactive; Rab9 promoter act: inactive; FLuc modulator: 12µM

Results for O=C(c1cc(-c2ccccn2)nc2ccc(Br)cc12)N1CCN(S(=O)(=O)c2ccccc2)CC1 ?
NPC1 prom act: inactive; SMN2 splice enh: inactive; ELG1 genotox: inactive; ELG1 DNA repair: inconclusive; Rab9 promoter act: inactive; FLuc modulator: inactive

What do the screens show for `N#C/C(=C\c1cn(-c2ccccc2)nc1-c1cccnc1)c1nnc2n1CCCCC2`?
NPC1 prom act: inactive; SMN2 splice enh: inactive; ELG1 genotox: inactive; ELG1 DNA repair: 21µM; Rab9 promoter act: inactive; FLuc modulator: inactive

How did CC1=C(C(=O)Nc2cccc(Cl)c2)C2(CCCCCC2)OC1=O do in these assays?
FLuc modulator: inactive

What do the screens show for `Cc1ccc(C)c(S(=O)(=O)NCCC(=O)N2CCCC(C(N)=O)C2)c1` (stereo unspecified)?
NPC1 prom act: inactive; ELG1 genotox: inactive; ELG1 DNA repair: inactive; Rab9 promoter act: inactive; FLuc modulator: inactive

Results for O=C(COC(=O)c1ccc(CO)cc1)Nc1ccc(OC(F)F)cc1 ?
NPC1 prom act: inactive; SMN2 splice enh: inactive; ELG1 genotox: inactive; ELG1 DNA repair: inactive; Rab9 promoter act: inactive; FLuc modulator: inactive

How did CNC(=O)c1c(NC(=O)c2ccco2)sc2c1CCC2 do in these assays?
NPC1 prom act: inactive; ELG1 genotox: inactive; ELG1 DNA repair: inactive; Rab9 promoter act: inconclusive; FLuc modulator: inconclusive

What do the screens show for `Cc1ccc(C2(C)NC(=O)N(CC(=O)Nc3ccccc3N3CCCC3)C2=O)cc1` (stereo unspecified)?
NPC1 prom act: inactive; ELG1 genotox: inactive; ELG1 DNA repair: inactive; Rab9 promoter act: inactive; FLuc modulator: inactive

Results for COc1ccccc1CN1CC2(CCN(C(=O)c3ccncc3)CC2)C1 ?
SMN2 splice enh: inactive

What do the screens show for `O=C(NC(Cc1ccccc1)C(=O)O)c1ccccc1` (stereo unspecified)?
NPC1 prom act: inactive; SMN2 splice enh: inactive; ELG1 genotox: inactive; ELG1 DNA repair: inactive; Rab9 promoter act: inactive; FLuc modulator: inactive

What do the screens show for `OC1(c2ccc(F)cc2)CSC(=Nc2cccnc2)N1Cc1ccco1` (stereo unspecified)?
NPC1 prom act: inactive; SMN2 splice enh: inactive; ELG1 genotox: inactive; ELG1 DNA repair: 23.1µM; Rab9 promoter act: inactive; FLuc modulator: inactive

How did CN(Cc1nccs1)C(=O)C1CCC(=O)N(CCCc2ccccc2)C1 (stereo unspecified) do in these assays?
NPC1 prom act: inactive; ELG1 genotox: inactive; ELG1 DNA repair: inactive; Rab9 promoter act: inactive; FLuc modulator: inactive

What do the screens show for `COCCCn1c(SCc2nnc(-c3ccc(OC)c(OC)c3)o2)nc2ccccc2c1=O`?
NPC1 prom act: inactive; SMN2 splice enh: inactive; ELG1 genotox: inactive; ELG1 DNA repair: 11.6µM; Rab9 promoter act: inactive; FLuc modulator: inactive

How did COc1ccc(CNC(=O)c2c(C)nc3ccccn23)cc1 do in these assays?
NPC1 prom act: inactive; SMN2 splice enh: inactive; ELG1 genotox: inactive; ELG1 DNA repair: 13µM; Rab9 promoter act: inactive; FLuc modulator: inactive

How did Fc1cccc2sc(Nc3nc4c(F)cccc4s3)nc12 do in these assays?
NPC1 prom act: inconclusive; SMN2 splice enh: 16µM; ELG1 genotox: inactive; ELG1 DNA repair: inactive; Rab9 promoter act: inconclusive; FLuc modulator: 4.3µM
